The record followed here is the supplement of paper PMC11150407.

Screen size: about 2,100 compounds; about 180 (8.6%) showed an effect of 50% or more. The list comes from a sample in which strong results are over-represented; it also holds similar structures and randomly drawn compounds.

The subject of this assay is MOLM1 and UCSD/AML1 (averaged). Nature of the assay: cell viability relative to DMSO control (POC); higher = less growth inhibition. As to conditions: 1 µM; 72 h. How it is done: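 Primary viability screen in the 3q26 EVI1-high AML cell lines MOLM1 and UCSD/AML1 (1.5e3 cells/well, 384-well), compounds at 1 uM for 72 h. ATP CellTiter-Glo read-out given as percent of viable cells over DMSO control (POC), averaged over duplicates. DMSO was the negative control and 5 uM etoposide the positive control. This mapping covers the MicroSource Spectrum and Selleck anticancer libraries (drug names).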
On to `C#CCN(C)[C@H](C)Cc1ccccc1`, for which the cell viability is 84.3%.

As for `C/C(=C\c1csc(C)n1)[C@@H]1C[C@@H]2O[C@]2(C)CCC[C@H](C)[C@H](O)[C@@H](C)C(=O)C(C)(C)[C@@H](O)CC(=O)O1` [Epothilone B (EPO906)], the cell viability is 13.4%.

On to `CC1(C)C(=O)C=C[C@]2(C)[C@H]3CC[C@@]4(C)[C@H](c5ccoc5)OC(=O)[C@H]5O[C@]54[C@]3(C)[C@H](O)C[C@@H]12`, for which the cell viability came out at 98.3%.

Take `CC(C)C[C@H](CN)CC(=O)O`: the cell viability was 67.7%.

In the case of `O=[N+]([O-])O[C@@H]1CO[C@H]2[C@@H]1OC[C@@H]2O`, the cell viability came out at 98.1%.

Take `COc1ccc2c(c1OC)C(=O)O[C@@H]2[C@H]1c2cc3c(cc2CCN1C)OCO3`: the cell viability is 88%.

On to `CC[C@@H](CO)NC(=O)[C@@H]1C=C2c3cccc4[nH]cc(c34)C[C@H]2N(C)C1`, for which the cell viability turned out to be 98%.

In the case of `C[C@H]1C(=O)O[C@@H]2CCN3CC=C(COC(=O)[C@](C)(O)[C@]1(C)O)[C@H]23`, the cell viability was determined as 103%.

Regarding `CCC12C=CCN3CC[C@@]4(c5ccc(OC)cc5N(C)[C@H]4[C@@](O)(C(=O)OC)[C@@H]1OC(C)=O)[C@@H]32` (stereo partly specified), the cell viability amounted to 94%.

For `CCSCC[C@H](N)C(=O)O`, the cell viability was 99.2%.

In the case of `C[C@@H]1CC[C@]2(NC1)O[C@H]1C[C@H]3[C@@H]4CC=C5C[C@@H](O)CC[C@]5(C)[C@H]4CC[C@]3(C)[C@H]1[C@@H]2C`, the cell viability worked out at 94.1%.

Turning to `CCCCCCCCCCCCCCCC[n+]1ccccc1`, the cell viability is 62.3%.

For the molecule `CC(=O)O[C@H]1C[C@@H](OC(C)=O)C(C)(C)C2C[C@@H](OC(C)=O)[C@]3(C)C(CC[C@@]4(C)[C@H](c5ccoc5)C(=O)[C@H]5O[C@]543)[C@]21C` (stereo partly specified), the cell viability came out at 85.4%.

As for `Cc1nccc2c1[nH]c1cc(O)ccc12`, the cell viability worked out at 81%.

For `CC(C)C[C@H]1C(=O)N2CCC[C@H]2[C@]2(O)O[C@](NC(=O)[C@@H]3C=C4c5cccc6[nH]c(Br)c(c56)C[C@H]4N(C)C3)(C(C)C)C(=O)N12`, the cell viability was 108%.

Take `C=C[C@H]1CN2CC[C@H]1C[C@H]2[C@H](OC(=O)OCC)c1ccnc2ccc(OC)cc12`: the cell viability is 98.5%.

Take `N#C/C(=C\c1cccc(O)c1)C(=O)O` [alpha-CYANO-3-HYDROXYCINNAMIC ACID]: the cell viability came to 94.3%.

As to `CC(=O)CC1CCCCN1` (stereo unspecified), the cell viability turned out to be 102%.

Regarding `C[C@H](N)[C@H](O)c1ccc(O)c(O)c1`, the cell viability stood at 105%.

For the molecule `CNC(Cc1c[nH]c2ccccc12)C(=O)O` (stereo unspecified), the cell viability came out at 102%.

On to `CN[C@@H]1[C@@H](O)[C@@H](O[C@@H]2[C@@H](O)[C@H](O[C@H]3O[C@H]([C@@H](C)O)[C@@H](O)[C@H](O)[C@H]3N)[C@@H](N)C[C@H]2N)OC[C@]1(C)O`, for which the cell viability was found to be 92%.

As for `C/C(=C\c1csc(C)n1)[C@@H]1C[C@@H]2O[C@@H]2CCC[C@H](C)[C@H](O)[C@@H](C)C(=O)C(C)(C)[C@@H](O)CC(=O)O1` [Epothilone A], the cell viability is 18.5%.

On to `O=C1C=CC(=O)c2ccccc21`, for which the cell viability amounted to 89.5%.

Turning to `C[N+]1(C)CCc2cc3c(cc2[C@H]1[C@@H]1OC(=O)c2c1ccc1c2OCO1)OCO3`, the cell viability was found to be 104%.

`CC1(C)C(=O)[C@@H]2O[C@@H]2[C@@]2(C)C1C[C@@H](O)[C@]1(C)C2CC[C@@]2(C)[C@H](c3ccoc3)OC(=O)C3OC321` (stereo partly drawn) [1,2alpha-EPOXYDEACETOXYDIHYDROGEDUNIN]: the cell viability was found to be 91.4%.

For the molecule `CC[C@@]1(O)C[C@H](O)c2c(cc3c(c2O)C(=O)c2c(O)ccc(O)c2C3=O)[C@H]1C(=O)OC`, the cell viability worked out at 99.6%.

For the molecule `N#C/C(=C\c1ccc(O)cc1)C(=O)O` [alpha-CYANO-4-HYDROXYCINNAMIC ACID], the cell viability was 113%.

With `C=C(C)[C@H]1Cc2c(ccc3c(=O)c4c(oc23)COc2cc(OC)c(OC)cc2-4)O1`, the cell viability came to 106%.

As to `N[C@@H]1C[C@H]1c1ccccc1.N[C@H]1C[C@@H]1c1ccccc1`, the cell viability worked out at 93.1%.

`C[C@H]1O[C@H](O[C@H]2[C@H](O)[C@@H](O)[C@@H](O)[C@H](O)[C@@H]2O)[C@@H](N)C[C@@H]1NC(=N)C(=O)O`: the cell viability was determined as 103%.

On to `O=c1c2ccccc2[se]n1-c1ccccc1`, for which the cell viability amounted to 97.5%.

With `C[C@H]1O[C@@H](O[C@H]2[C@@H](O)C[C@H](O[C@H]3[C@@H](O)C[C@H](O[C@H]4CC[C@@]5(C)[C@H](CC[C@@H]6[C@@H]5CC[C@]5(C)[C@@H](C7=CC(=O)OC7)[C@@H](O)C[C@]65O)C4)O[C@@H]3C)O[C@@H]2C)C[C@H](O)[C@@H]1O`, the cell viability came to 3.82%.

On to `C[C@@H](N)[C@@H](O)c1ccccc1`, for which the cell viability is 106%.

As for `CCN1C[C@]2(COC)[C@H](O)C[C@H](OC)[C@@]34[C@@H]5C[C@@]6(O)[C@H](OC(=O)c7ccccc7)[C@@H]5[C@@](OC(C)=O)([C@@H]([C@H](OC)[C@H]23)[C@@H]14)[C@@H](O)[C@@H]6OC`, the cell viability came to 100%.

On to `C[C@@H]1CC[C@@]2(OC1)O[C@H]1[C@@H](O)[C@H]3[C@@H]4CC[C@H]5C[C@@H](O[C@@H]6O[C@H](CO)[C@H](O[C@@H]7O[C@H](CO)[C@@H](O)[C@H](O[C@@H]8OC[C@@H](O)[C@H](O)[C@H]8O)[C@H]7O[C@@H]7O[C@H](CO)[C@H](O)[C@H](O[C@@H]8O[C@H](CO)[C@@H](O)[C@H](O)[C@H]8O)[C@H]7O)[C@H](O)[C@H]6O)[C@H](O)C[C@]5(C)[C@H]4CC[C@]3(C)[C@H]1[C@@H]2C`, for which the cell viability was 92.7%.

Regarding `O=C1C=C2C(=CCOC2O)O1` (stereo unspecified), the cell viability is 1.61%.

For `CC(=O)[O][Hg][c]1ccccc1`, the cell viability is 1.17%.

For `CSc1nc(NC(C)C)nc(NC(C)C)n1`, the cell viability worked out at 102%.

As for `C/C=C(/C)C(=O)O[C@H]1CC[C@@]2(C)[C@@H]3CC[C@H]4[C@]5(O)C[C@H](O)[C@@]6(O)[C@@H](CN7C[C@@H](C)CC[C@H]7[C@@]6(C)O)[C@]5(O)C[C@@]42O[C@]13O`, the cell viability came to 94.9%.

On to `C[C@@H](CO)NC(=O)[C@@H]1C=C2c3cccc4[nH]cc(c34)C[C@H]2N(C)C1`, for which the cell viability came out at 102%.

As for `CC1(C)N([O-])[N+](=O)C1(C)Br` (stereo unspecified), the cell viability turned out to be 109%.

As to `N#Cc1c(Cl)c(Cl)c(Cl)c(C#N)c1Cl`, the cell viability turned out to be 1.55%.

With `CN1C[C@H](C(=O)N[C@]2(C)O[C@@]3(O)[C@@H]4CCCN4C(=O)[C@H](Cc4ccccc4)N3C2=O)C[C@@H]2c3cccc4[nH]cc(c34)C[C@H]21`, the cell viability is 112%.

Take `C[C@@H]1O[C@@H](O[C@@H]2C=C3CC[C@@H]4[C@H](CC[C@]5(C)[C@@H](c6ccc(=O)oc6)CC[C@]45O)[C@@]3(C)CC2)[C@H](O)[C@H](O)[C@H]1O`: the cell viability was determined as 2.01%.

For `O=C(O)CC[N+](=O)[O-]` [BOVINOCIDIN (3-nitropropionic acid)], the cell viability stood at 94.6%.

On to `CCCCCCCCCc1ccc(O)cc1`, for which the cell viability was 105%.

What is called cell viability is a read-out of living cells in per cent, often relative to untreated cells.
